These results are taken from the supplement of paper PMC12632987.

B1: usp_38_diff_out_5_164_599 (protein)
chain: SLEEYLRRMEEIREKLIKELKELLEEAKKNPEKLEEIKKEVEKKTEEALNEMNEITTAALEAYPERAEEILRHYSEQVEKMLTEYQEVMEELEKLEKEKK
B2: usp_38_diff_out_4_99_569 (protein)
chain: EKEKKVKEVKKIKEKIEELLKEAEEAEKLSVEERRKKAEEIRKELDELAKKLGKLYFEARDSGDKELIEAVNKEADKAVDAYKEAATKLHELEAKVQEEE
B3: usp_38_diff_out_4_99_580 (protein)
chain: EKEKKVKELKKLTEEAKKIKEEAEAAKSLPLEERKKKAEELRKRLDELAKRAAAIYFEARDSGDEELKKAVEEEADKFVDAYLEAGTALNELEHLVLEEE
B4: usp_38_diff_out_4_99_568 (protein)
chain: MKEEKVKEVKELTERAKELLEKAKEAFELSHEERKKKAEELRKELDELAKRMGAIYFEARDSGDEELIEAVTEEADEFVDAYNEAAEALNLLEHEVLEEE
B5: usp_38_diff_out_5_164_585 (protein)
chain: GVEEAKKKMTELTEETIKKLEELLKKAKENPEKAEEYLKEANKLVQEALDELNRITTETLEAHPEQAEEILAHYSEQVTKLLTKYQEVMKEIKEIIKKAK
B6: usp_38_diff_out_5_164_596 (protein)
chain: SVEEALKELTELTDKTIAEIDKLVAEAKKNPEKLDEYEKQLTETTNEAIDKMNEITTKALEANPEKADEILSHYDEQMTRLLTRYAEAKAEIEALKKALE
B7: usp_38_diff_out_5_164_582 (protein)
chain: GVEEYLAEMEAIRDETIAKLDALLAEAKENPEKLDEYKKEITDTTNEAINRMTEVTTRALEEHPEKAEEILARYSELMDELLTHYNAVMEELEKLKEELE
B8: usp_38_diff_out_5_164_589 (protein)
chain: GVEKYLEEIDKLTEEAIAKIKELLAEAKKNPEKLDEVEKEIKELTDKTLDEINKITTEALEKFPEKAEEILSHYDEQVTKLLTAYQAALDELAKLKKEKA
B9: usp_38_diff_out_4_99_574 (protein)
chain: EKEEKVKKAEEIAKKLEELLKEAKKARELSTEERRKKAEEIRKELDELAKELGKIYFEARDSGDKELIKEVEEVAKKAVDAYEKAATELFELEDEVQQEE
B10: usp_38_diff_out_5_164_588 (protein)
chain: GLEEYLEEIDKITEETIEKLKKLLEEAKKNPEKLEEYEKEIEKLTEEALDKINEVVTEALEKHPEKAEEILAHYDEQVTRLLTAYQEAKKELEKLKKEKE
B11: usp_38_diff_out_5_164_586 (protein)
chain: TVEAAKKQMDEITEKLIKELKKLKEEAEKDPSKLDEIEKEANEKTNKAIDEMTAITTETLEANPEKADEILAHYSEQIDKMLKEYQELMDYIKKLKEEKE
B12: usp_38_diff_out_4_99_577 (protein)
chain: EKEKKVEEVKKIKEELKKLKEEAEAAKKLPLEERKKVAEELSKRLDELAKRLGKIYFEARDTGDKELIKAVTEEANKAVDEYLKAATALNELQSLVDEER
B13: usp_38_diff_out_4_99_565 (protein)
chain: EKERMVEEVRRLTERARELLERARAAFELPPEERRRTAEELARELDELARRMGAIAFAARDSGDPELIKAVNEEADEFVDAYTEAATALNELRHLVLQEE
B14: usp_38_diff_out_5_164_584 (protein)
chain: EVEEAFKEMDALTEETIKKLNELLKEAKENPEKAEEYLKEATSLVNSALDKLNEITTETLEKHPEKAEEILKHYDERVTKLLTEYQKVKEEIQKIIEEAK
B15: usp_38_diff_out_4_99_578 (protein)
chain: EKEKKVEELKKLTEKAKELKKEAEAAKTLSLEERKKKAEELRKELDKIAEEAAKIYFEARESGDKELIEAVEKEAKKFVDAYLEAGTALNELQHEVDEAE
B16: usp_38_diff_out_4_99_572 (protein)
chain: EREEMVERMKELTERLKELTARAKAARALPPAERAAAAAALREELDRLAREAGEIYFRARDSGDKELIEEVGKVADEFVDAYLEAGTALNELEAEVDAAA
B17: usp_38_diff_out_4_99_570 (protein)
chain: KKEELVERAKELKERAEELLKEAKKARELSTEERAKKAAEIDKELDELAKEMGEIYFEARDSGDEELIEAVTEVADEFVKAYEKAATELFELQAEVQEEQ
B18: usp_38_diff_out_5_164_600 (protein)
chain: SVEESLAEIDKITAELKEELKALLAEAKENPEKLKEYKKKMTEKMNEAIDKMNEITTKTLEAYPEQADTILAHYDRRMTEMLTAYNEAMKELEALEKELA
B19: usp_38_diff_out_4_99_571 (protein)
chain: EKEKIVEEVKKLKEEAEKLLKEAKEAKKLSTEERRKKAEEIRKKLDELAKEMGKLYFEARDSGDKELIEEVNKEADEFVDAYEKAATELFELEAEVEEEE
B20: usp_38_diff_out_5_164_602 (protein)
chain: SLEEYLKEMDELTKELIEELKKLVEEAKKNPEKLEEYKKKINEKTNEAIDKMNEITTKALEEFPEKAEEILKHYSEQIDKMLEAKNAAMKELDALKKAQA
B21: usp_38_diff_out_5_164_583 (protein)
chain: GVEEYLARLDAIKKETIEELDKLLEEAKKNPEKLEEYKKKITEITNKAINEMTKVTTEALEEFPEQAETILAHYSERIDELLKHYNEVMKELEKLKKELE
B22: usp_38_diff_out_4_99_575 (protein)
chain: EKEEMVERVKRLTEEVRRLLEEVEAARTLSPEERRALAERASAELDRLAEEMGKIYFEARDSGDKELIKAVTEAGDEFVDAYERAGLALAELRNEVDEES
B23: usp_38_diff_out_4_99_579 (protein)
chain: EKEKMVERLKELTKRAERLREEAEAAFSLPLEERRELAERLREELDRLAEEAAEIYFEARDSGDEELIKAVEKEADKFVDAYLAAGTALNELEHLVLEEE
B24: usp_38_diff_out_5_164_593 (protein)
chain: GVEEYLEELEKITEEAIKKLKELLEEAKKDPSKLEEYKKKATELVNEAIDKMNEITTEALEKHPEKADEILEHYDRQVTRLLTEYQKVMDEIEKIKKELE
B25: usp_38_diff_out_4_99_573 (protein)
chain: KKEELVEEVKRLTEEVKEIKKEAEAAKSLPLEERRATAEELRRRLDELARRMGEIYFEARDSGDEELIEAVEEEADKFVDEYLKAGTALNELESEVLEAE
B26: usp_38_diff_out_5_164_605 (protein)
chain: GVEEALERLERIREELKKELDELLEEAKKNPEKLEEYKKKVTEKVNEAIDEMNEVTTAALEAHPERADEILAHYDEVVTEMLEHYNKVMEELEKLKKEYE
B27: usp_38_diff_out_5_164_592 (protein)
chain: GVEKYLEELQKITDEAIKELKELLEEAKENPEKLEEYKKKATEKTNEAIDKMNEITTKALEEHPEQADTILAHYDEQVTKLLTEYNEVLKEIEELKKKKE
B28: usp_38_diff_out_5_164_604 (protein)
chain: AVEEALAKMKAITEELKKKFDELLAEAKKNPEKLDEYKKEVTEALNKAIDEMNEVTTAALEAAPEQADTILAAYDENVTEMLTHYQAVMDELKALEKEAA
B29: usp_38_diff_out_5_164_603 (protein)
chain: AVEAALAEMDAIAAELKKELEKLLEEAKKNPEKLEEYKKKLTEATNAALDRLNATTTAALEAAPERADEILAHYDRVVTEMLTKYQEAKEELEKLKKEAA
B30: usp_38_diff_out_4_99_566 (protein)
chain: MKEELVKKVKELKKKAEELKKKAEEAFKLDHEERKKVAEELEKELDEIAKEMGAIYFSARDSGDAELIKAVQKEADEFVDAYNEAATALNELRHLVLEEE
B31: usp_38_diff_out_5_164_594 (protein)
chain: GVDAALAEIDKITEEAIKKMEELLEKAKKNPEQLDEYKKKLTEITNEALDKINATTTAALEAHPEQADTILAHYDKQVTKMLTKYQEALDEIEKLKKEKE
B32: usp_38_diff_out_5_164_587 (protein)
chain: MVEEYLKEMEKITEEAIKKLEELLAEAKKNPEKLDEYKKEIEKLVEKALNEINELVTKALEENPEKAEEILKKYDELVTKLLTAYQKAMKELEALKKEKA

The target of the experiment is T1, USP38, Q8NB14.
T1 chain: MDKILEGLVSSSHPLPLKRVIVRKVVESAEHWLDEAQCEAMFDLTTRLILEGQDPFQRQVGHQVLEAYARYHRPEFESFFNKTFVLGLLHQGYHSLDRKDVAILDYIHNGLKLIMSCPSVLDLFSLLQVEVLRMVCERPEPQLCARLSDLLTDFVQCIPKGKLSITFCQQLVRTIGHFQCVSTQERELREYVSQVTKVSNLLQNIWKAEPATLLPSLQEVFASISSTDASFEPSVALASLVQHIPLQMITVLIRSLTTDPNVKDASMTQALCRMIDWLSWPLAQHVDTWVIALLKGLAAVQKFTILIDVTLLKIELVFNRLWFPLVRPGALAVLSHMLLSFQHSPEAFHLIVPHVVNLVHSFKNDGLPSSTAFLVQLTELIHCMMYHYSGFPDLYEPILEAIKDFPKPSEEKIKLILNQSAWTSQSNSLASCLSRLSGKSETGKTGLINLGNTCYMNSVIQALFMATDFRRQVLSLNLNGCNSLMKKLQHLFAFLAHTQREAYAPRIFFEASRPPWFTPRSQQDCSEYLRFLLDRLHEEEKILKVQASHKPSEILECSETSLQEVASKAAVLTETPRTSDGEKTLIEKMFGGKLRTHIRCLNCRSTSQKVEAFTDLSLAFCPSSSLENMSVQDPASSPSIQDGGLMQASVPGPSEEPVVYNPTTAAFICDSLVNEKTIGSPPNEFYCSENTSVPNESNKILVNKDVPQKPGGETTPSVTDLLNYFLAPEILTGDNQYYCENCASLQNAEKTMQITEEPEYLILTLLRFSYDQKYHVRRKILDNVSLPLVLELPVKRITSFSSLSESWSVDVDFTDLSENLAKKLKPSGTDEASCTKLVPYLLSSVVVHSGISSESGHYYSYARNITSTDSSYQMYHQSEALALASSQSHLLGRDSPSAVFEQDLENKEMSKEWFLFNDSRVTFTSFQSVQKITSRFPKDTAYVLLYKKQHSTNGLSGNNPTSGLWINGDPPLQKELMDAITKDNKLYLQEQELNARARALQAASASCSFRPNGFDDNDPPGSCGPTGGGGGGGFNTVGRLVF
The experiment can be described thus: median log2 fold change of GCK-ALFA target abundance (FLAG IP / Myc IP barcode read proportion) (log2 ratio); each designed protein is fused to an ALFA-tag nanobody in HEK293 cells to bring the named protein to FLAG-tagged glucokinase (GCK); Myc marks an untargeted standard; higher = target protein stabilised (more abundant). As to conditions: target protein: 3xFLAG-MCP-GCK-ALFA reporter; HEK293 landing pad (RPLP). Put shortly: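 HEK293 landing-pad cells received a recombined binder library fused to the ALFA nanobody and were induced with 2 μg mL^−1 doxycycline, then transfected with a plasmid encoding a FLAG-tagged target and a Myc-tagged standard. Lysates were collected after 48 h for anti-FLAG and anti-Myc immunoprecipitation, and the circular RNA barcodes were reverse transcribed, amplified and sequenced. Target abundance for each binder is the median log2 ratio of FLAG to Myc barcode read proportions. Barcodes had to reach a proportion of at least 10^−7 in both replicates, each binder needed at least 3 barcodes per replicate, a pseudocount of 10^−6 was applied, and the two replicates were pooled.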
In the case of B1, the “median log2 fold change” value was -0.404.
Regarding B2, the “median log2 fold change” value is -0.151.
With B3 the figure was 0.145.
Then B4, with -0.28; and B5, with 0.00563.
As to B6, the “median log2 fold change” value is -0.12.
Then B7, with -0.0672; and B8, with -0.351; and B9, with -0.356.
For the molecule B10, the “median log2 fold change” value turned out to be 0.25.
For the molecule B11, the “median log2 fold change” value was -0.179.
Regarding B12, the “median log2 fold change” value is -0.345.
As to B13, the “median log2 fold change” value worked out at 0.126.
Take B14: the “median log2 fold change” value was -0.0565.
Consider B15, for which the “median log2 fold change” value is -0.163.
As to B16, the “median log2 fold change” value turned out to be 0.235.
For B17, the “median log2 fold change” value was -0.0709.
Consider B18, for which the “median log2 fold change” value is -0.0274.
Take B19: the “median log2 fold change” value was -0.355.
As to B20, the “median log2 fold change” value was found to be 0.277.
In the case of B21, the “median log2 fold change” value is 0.0633.
In the case of B22, the “median log2 fold change” value was -0.45.
For the molecule B23, the “median log2 fold change” value was -0.154.
Turning to B24, the “median log2 fold change” value was -0.211.
Consider B25, for which the “median log2 fold change” value turned out to be 0.007.
In the case of B26, the “median log2 fold change” value is -0.0369.
For B27, the “median log2 fold change” value was determined as 0.0989.
B28: the “median log2 fold change” value was -0.333.
B29: the “median log2 fold change” value was -0.21.
Take B30: the “median log2 fold change” value turned out to be 0.0841.
Consider B31, for which the “median log2 fold change” value is -0.474.
With B32, the “median log2 fold change” value is -0.281.
